A short description of assay [1]: qHTS assay to identify small molecule antagonists of the estrogen related receptor signaling pathway with the pleiotropic PPARgamma coactivator (PGC) from Tox21 10K library (AID 1224841; call rule not given here; further: actives are mostly falling curves and most rising ones were filed inactive; nearly all actives have a fitted effect of over 50% in size). The method, boiled down: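 Antagonism in this quantitative HTS is taken from loss of luciferase signal in PGC/ERR cells. Cells (2,000/well) are treated with compounds in DMSO after a 6 h settling period and read by One-Glo luminescence after 18 h.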

The nature of assay [2]: qHTS assay to identify small molecule agonists of the estrogen related receptor signaling pathway with the pleiotropic PPARgamma coactivator (PGC) from Tox21 10K library (AID 1224842; active means well fitted curve in the direction sought with a large enough effect in the repeat runs; an effect the other way counts as inactive or inconclusive; further: nearly all actives have a fitted effect of over 15% in size; further: potency means the concentration at half of the fitted maximal effect). The procedure, abridged: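 PGC/ERR reporter cell line, 2,000 cells per well, incubated 6 h at 37 C before 23 nL compound in DMSO was added. After 18 h at 37 C, One-Glo luminescence read following 30 min at room temperature.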

For assay [3], the target named is Thyrotropin receptor (Homo sapiens) (UniProt P16473). Description: qHTS assay to identify small molecule agonists of the thyroid stimulating hormone receptor (TSHR) signaling pathway (AID 1224843). Further: nearly all actives have a fitted effect of over 45% in size. Further: potency means the concentration at half of the fitted maximal effect. The method, boiled down:
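TSHR-HEK293 cells in agonist mode, 30 min room-temperature step, then cAMP measured by competitive HTRF (cAMP-d2 with anti-cAMP cryptate) after 1 h at room temperature. Tested at 15 concentrations in triplicate.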

A short description of assay [4]: qHTS assay to identify small molecule agonists of the hypoxia (HIF-1) signaling pathway - cell viability counter screen (AID 1224844). Further: nearly all actives have a fitted effect of over 50% in size. The method, boiled down:
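Tox21 10K compounds were added to HRE-bla ME-180 cells (0.5% dialyzed FBS) and incubated 17 hrs at 37C; ATP-based CellTiter-Glo luminescence then reported cell viability in the same wells.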

Assay [5] in a line: qHTS assay to identify small molecule agonists of H2AX (AID 1224845; active means well fitted activation curve with a large enough effect in the signal ratio in the repeat runs, not every such curve was filed as active; the % refers to the signal ratio). The procedure, abridged:
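Wild-type CHO-K1 cells, plated overnight, exposed 3hr at 37C to 15 concentrations (0.76% DMSO final). Lysed, then HTRF anti-pH2AX (S139) cryptate and anti-H2AX-d2 antibodies, 24 hr room temperature; 665/620 nm emission read.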

The nature of assay [6]: qHTS assay to identify small molecule agonists of the hypoxia (HIF-1) signaling pathway (AID 1224846; active means well fitted activation curve with a large enough effect in the signal ratio in the repeat runs, not every such curve was filed as active; the % refers to the signal ratio). The method, boiled down:
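Steps: seed ME-180 HRE-bla cells (2,000/well, 0.5% dialyzed FBS); incubate 5 hrs at 37C; pin-transfer compounds or DMSO; incubate 17 hrs; add LiveBLAzer B/G substrate CCF4-AM; measure reporter activation by FRET.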

Assay [7] is described as follows: qHTS assay to identify small molecule agonists of H2AX - cell viability counter screen (AID 1224847). Further: top concentration of the series differs between compounds; nearly all actives have a fitted effect of over 30% in size. The method, boiled down:
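For this counter screen, overnight-attached CHO-K1 cells received test compounds (15 concentrations, 0.76% DMSO final); 3 hr later at 37C, CellTiter-Glo reagent was added and luminescence recorded after 30 min at room temperature.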

Assay [8] is described as follows: qHTS assay to identify small molecule antagonists of the estrogen related receptor (ERR) signaling pathway from Tox21 library (AID 1224848; active means well fitted curve in the direction sought with a large enough effect in the repeat runs; an effect the other way counts as inactive or inconclusive; further: nearly all actives have a fitted effect of over 50% in size). The procedure, abridged:
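ERR reporter cell line (from NTP) seeded 2,000 cells/well, rested 6 h at 37 C/5% CO2, then pin-dosed with compounds in DMSO. After 18 h at 37 C, ONE-Glo added; luminescence read after 30 min at room temperature.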

Assay [9] is described as follows: qHTS assay to identify small molecule agonists of the estrogen related receptor (ERR) signaling pathway from Tox21 library (AID 1224849). Further: nearly all actives have a fitted effect of over 15% in size. To be noted: ERR reporter cell line, ONE-Glo luciferase, 18 h; at 92.4 µM (top of the series) unless noted. The method, boiled down:
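Agonist signal is luciferase luminescence from an ERR reporter cell line treated 18 h at 37 C with DMSO-dissolved compounds, read 30 min after ONE-Glo addition at room temperature.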

Assay [10] is described as follows: qHTS RealTime-Glo MT Cell Viability Assay in HepG2 cells - 24 hour (AID 1224867; active means well fitted curve in the direction sought with a large enough effect in the repeat runs; an effect the other way counts as inactive or inconclusive; further: nearly all actives have a fitted effect of over 50% in size). The method, boiled down:
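HepG2 suspension premixed with RealTime-Glo reagents is plated at 600 cells per well and left 5 h at 37 C/5% CO2. Compounds in DMSO then go in, and bioluminescence reflecting viable cell number is recorded over 40 h.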

The values below come from PubChem BioAssay (Tox21).

Unmarked numbers belong to inactive results. Results filed as inconclusive are left out. Activity calls are given as the source filed them. Unless noted, the call rests on the fitted dose curve.
On the % scale 0 is the no-effect control and ±100 the full control effect.

Chain of Thyrotropin receptor (Homo sapiens) (P16473 whole entry, looked up): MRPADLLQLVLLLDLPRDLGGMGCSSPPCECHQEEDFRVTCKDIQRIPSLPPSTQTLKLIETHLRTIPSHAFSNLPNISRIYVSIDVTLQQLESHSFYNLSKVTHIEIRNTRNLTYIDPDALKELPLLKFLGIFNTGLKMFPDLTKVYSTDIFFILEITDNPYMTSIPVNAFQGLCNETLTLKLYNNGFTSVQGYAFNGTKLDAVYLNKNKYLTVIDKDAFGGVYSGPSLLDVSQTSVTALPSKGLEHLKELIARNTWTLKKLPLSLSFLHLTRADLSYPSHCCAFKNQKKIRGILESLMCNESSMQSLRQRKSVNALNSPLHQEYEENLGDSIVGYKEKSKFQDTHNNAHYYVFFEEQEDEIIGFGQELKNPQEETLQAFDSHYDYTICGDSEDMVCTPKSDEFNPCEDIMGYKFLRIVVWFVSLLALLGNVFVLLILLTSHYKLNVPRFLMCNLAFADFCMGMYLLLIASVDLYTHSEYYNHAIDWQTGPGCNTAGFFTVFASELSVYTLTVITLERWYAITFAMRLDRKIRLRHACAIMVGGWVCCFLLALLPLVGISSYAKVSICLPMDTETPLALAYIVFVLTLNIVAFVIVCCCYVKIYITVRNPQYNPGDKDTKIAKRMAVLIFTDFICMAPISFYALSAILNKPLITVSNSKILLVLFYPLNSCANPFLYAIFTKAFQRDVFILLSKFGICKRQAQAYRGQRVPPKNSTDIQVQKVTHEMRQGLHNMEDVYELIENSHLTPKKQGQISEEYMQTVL

On to `Cc1ccc(N)nc1`, for which the Potency entry in assay [1], in [2] and in assay [3] was “inactive” each time. Moreover, the compound was called inactive in [4], in assay [5], in assay [6], in [7], in [8] and in [10]. For the same compound, in assay [9], the activity change, positive = activation was 3.66%.
Turning to `O=S(=O)(O)c1cc(I)c(O)c2ncccc12`, the Potency entry in assay [1], in assay [2] and in [3] was “inactive” throughout. The outcome in [4], in [6], in [7], in assay [8] and in [10] was inactive.
In the case of `COC(=O)N/N=C/c1c[n+]([O-])c2ccccc2[n+]1[O-]`, the Potency result in assay [1], in assay [2] and in assay [3] was “inactive” throughout. Also, the compound was called inactive in assay [4], in assay [6], in assay [7], in assay [8] and in [10]. The activity change, positive = activation in [9] is 16.4% [at 42.5 µM].
For `CCCCC(CC)COC(=O)CC#N` (configuration not stated), the Potency result in [1], in [2] and in [3] was “inactive” in each case. Besides, the compound was classed as inactive in assay [4], in assay [5], in assay [6], in [7], in assay [8] and in assay [10].
Take `CCCCOCCCC`: the Potency entry in [1], in assay [2] and in assay [3] was “inactive” throughout. For the same compound, the compound was called inactive in assay [4], in assay [5], in assay [6], in assay [7], in [8] and in assay [10].
Take `CCCCCCC(=O)c1ccccc1`: the Potency result in assay [1], in [2] and in assay [3] was “inactive” each time. In addition, the outcome in assay [4], in assay [5], in [6], in assay [7], in assay [8] and in assay [10] was inactive. Further, the activity change, positive = activation in assay [9] was 3.5%.
Consider `CC(C)OCCO`, for which the Potency entry in assay [1] and in assay [2] was “inactive” each time. For the same compound, the compound was classed as inactive in [4], in [5], in [6], in assay [7], in assay [8] and in assay [10]. For the same compound, the activity change, positive = activation in [9] is 6.53%.
Consider `C=COCCCCO`, for which the Potency result in assay [1], in assay [2] and in assay [3] was “inactive” throughout. Also, the outcome in [4], in [5], in assay [6], in assay [7] and in [10] was inactive. Besides, the activity change, positive = activation in [9] was -29.3%.
For the compound `CC(=O)SCC(CC(=O)c1ccc(C)cc1)C(=O)O` (configuration not stated), the Potency entry in [1], in assay [2] and in assay [3] was “inactive” throughout. The result in assay [4], in assay [5], in [6], in [7], in assay [8] and in [10] was inactive.
As to `CC(=O)SC[C@@H](C)C(=O)N1CCC[C@H]1C(=O)N[C@@H](Cc1ccccc1)C(=O)O`, the Potency entry in assay [1], in assay [2] and in [3] was “inactive” throughout. The compound was classed as inactive in assay [4], in assay [5], in [7], in [8] and in [10].
`COc1ccc(Cl)cc1C`: the Potency result in assay [1] and in [2] was “inactive” in each case. The compound was called inactive in assay [4], in [5], in [6], in [7] and in assay [8].
Take `CC(C)OC(=O)C(C(=O)OC(C)C)=C1SC=CS1`: the Potency entry in assay [1], in assay [2] and in assay [3] was “inactive” in each case. Also, the compound was classed as inactive in assay [4], in [5], in assay [6] and in assay [10].
Regarding `COc1ccc2cc(CCC(C)=O)ccc2c1`, the Potency entry in assay [1] and in [3] was “inactive” throughout. In addition, in [2], the Potency was 13.3 µM (active). Besides, the outcome in [4], in assay [5], in [7], in [8] and in assay [10] was inactive.
As for `CC(C)c1cc(C(C)C)cc(C(C)C)c1`, the Potency entry in [1] and in assay [2] was “inactive” each time. The compound was called inactive in assay [4], in assay [5], in assay [6], in assay [7] and in [8]. Moreover, in assay [9], the activity change, positive = activation is 7.19%.
As to `CCCC(C)C(O)CC` (configuration not stated), the Potency entry in assay [1] and in assay [2] was “inactive” in each case. The outcome in [4], in assay [5], in assay [7], in [8] and in assay [10] was inactive. In addition, the activity change, positive = activation in [9] was -0.957%.
For `NC(=O)CC[C@@H](N)C(=O)O`, the Potency result in assay [1] and in [2] was “inactive” in each case. Besides, the compound was classed as inactive in assay [4], in assay [5], in [6], in assay [7], in assay [8] and in assay [10]. The activity change, positive = activation in assay [9] was 1.56% [at 42.5 µM].
Regarding `C=CCCCCCCCCCCCCCC`, the activation is -5.23% [at 19 µM] in assay [2], 2.45% [at 19 µM] in assay [3] and -0.445% [at 15.8 µM] in [6]. The activity change, negative = cytotoxicity is -3.81% [at 15.8 µM] in assay [4], 0.186% [at 31.6 µM] in assay [7] and 0.31% [at 15.8 µM] in [10]. In addition, the activation (H2AX phosphorylation) in assay [5] is -0.234% [at 31.6 µM]. For the same compound, in assay [8], the activity, negative = inhibition is 3.1% [at 19 µM]. Moreover, the activity change, positive = activation in [9] was 1.6% [at 19 µM].
Turning to `CC(C)(C)C(=O)CCc1ccc(Cl)cc1`, the Potency entry in [1] and in [2] was “inactive” throughout. Moreover, the result in assay [4], in [5], in assay [6], in assay [7], in [8] and in [10] was inactive.
Regarding `C=CCn1cc[n+](C)c1`, the Potency entry in [1] and in assay [2] was “inactive” in each case. In addition, the result in assay [4], in assay [5], in assay [7], in [8] and in assay [10] was inactive.
`COC(=O)C(c1ccccc1Cl)N1CCc2sccc2C1` (configuration not stated): the Potency entry in assay [2] was “inactive”. In addition, the Potency in assay [3] is 16.8 µM (active). Moreover, the compound was classed as inactive in assay [4], in [5], in assay [6], in [7], in assay [8] and in assay [10].
Turning to `CC1(C)CC(N)CC(C)(C)N1`, the Potency result in assay [1] and in assay [2] was “inactive” throughout. The outcome in assay [4], in assay [5], in [7], in assay [8] and in [10] was inactive.
Consider `CO/N=C(\C(=O)O)c1csc(NC(=O)CCl)n1`, for which the Potency result in [1] and in [2] was “inactive” throughout. For the same compound, the result in assay [4], in assay [5], in assay [6], in assay [7], in assay [8] and in [10] was inactive.
Consider `CC(=O)c1c(C)cc(C(C)(C)C)cc1C`, for which the Potency entry in assay [1] and in assay [2] was “inactive” in each case. In addition, the compound was classed as inactive in assay [4], in assay [5], in assay [6], in assay [8] and in assay [10].
Turning to `NNC(=O)CCCCC(=O)NN`, the Potency result in assay [1] and in assay [2] was “inactive” in each case. In addition, the call in assay [4], in [5], in [7], in assay [8] and in [10] was inactive. Also, the activity change, positive = activation in assay [9] is 0.359%.
With `Cc1cc(C)c(C)c(C)c1`, the Potency result in assay [1] and in assay [2] was “inactive” in each case. Also, the outcome in [4], in assay [5], in [7], in assay [8] and in assay [10] was inactive. Besides, the activity change, positive = activation in assay [9] is 5.28%.
